Test [1] can be described thus: NCI Yeast Anticancer Drug Screen. Data for the rad50 strain (AID 155).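 Note: 0% = growth of vehicle-only cultures of the same strain.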 As to conditions: S. cerevisiae rad50 strain growth inhibition, active compounds read high. A digest of the protocol: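 Inhibition values express reduced yeast growth in compound-treated cultures relative to vehicle-treated controls.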
The nature of test [2]: NCI Yeast Anticancer Drug Screen. Data for the mec2-1 strain (AID 157). The settings on record: S. cerevisiae mec2-1 strain, active compounds read high. Summed up:
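Compounds were applied to mec2-1 yeast cells. Their growth was then compared with that of vehicle-treated cultures to give growth inhibition.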

Test [3] is described as follows: NCI Yeast Anticancer Drug Screen. Data for the sgs1 mgt1 strain (AID 161).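 Note: 0% = growth of cultures given vehicle only.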 The settings on record: S. cerevisiae sgs1 mgt1 strain, active compounds read high. Summed up: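 Yeast cells carrying a defined DNA-repair defect were exposed to test compounds. Growth inhibition was measured relative to vehicle-treated controls.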
The nature of test [4]: NCI Yeast Anticancer Drug Screen. Data for the cln2 rad14 strain (AID 165).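 Note: 0% = growth equal to vehicle treated cultures.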 The settings on record: S. cerevisiae cln2 rad14 strain, active compounds read high. A digest of the protocol:
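Strain: cln2 rad14 yeast, altered in cell cycle control and DNA damage repair. Read-out: growth inhibition vs vehicle.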

Test [5] can be described thus: NCI Yeast Anticancer Drug Screen. Data for the bub3 strain (AID 167). The settings on record: S. cerevisiae bub3 mutant strain, active compounds read high. Summed up: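 Steps: expose the mutant yeast strain to compound; grow alongside vehicle-treated cultures; measure growth; express inhibition against the vehicle cultures.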
The nature of test [6]: NCI Yeast Anticancer Drug Screen. Data for the mlh1 rad18 strain (AID 175). The settings on record: S. cerevisiae mlh1 rad18 strain growth inhibition, active compounds read high. A digest of the protocol:
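A repair-deficient yeast strain is exposed to test compound, and growth is scored relative to vehicle-treated controls.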

Setting [7] is: at 5.0 µM (retest, dose inferred, filed as 0.5).
[8] abbreviates: at 50.0 µM (retest, dose inferred, filed as 5.0).

The structures appear in SMILES notation. The panel holds about 79,000 compounds, 15% with a hit somewhere; the sample as a whole holds those more often. Unmarked numbers belong to inactive results. Calls of active or inactive are those of the source. Cut-off read from the data, not from the text of the source: active = growth inhibition above about 70%; inactive = the rest.

In PubChem BioAssay (NCI) one finds growth inhibition data, which are given here for ten compounds.

On to `OCC(O)C(OC1OC(CO)C(O)C(O)C1O)C(O)C(/C=N/Nc1ccc(Br)cc1)=N/Nc1ccc(Br)cc1` (stereo not given), for which the growth inhibition in test [1] (setting [7]) was -3%; in test [1] (setting [8]) it was 98% (active); in test [1] (at 50.0 µM), 99.3% (active); in test [2] (setting [7]), -11%; in test [2] (setting [8]), 98% (active); in test [2] (at 50.0 µM) it was 98.5% (active). The growth inhibition in test [3] (setting [7]) is 2%; in test [3] (setting [8]), 99% (active); in test [3] (at 50.0 µM), 98.5% (active); in test [4] (setting [7]) it was -41%; in test [4] (setting [8]), 99% (active); in test [4] (at 50.0 µM), 98.9% (active). For the same compound, the growth inhibition was 23% in test [5] (setting [7]); 99% (active) in test [5] (setting [8]); 97.9% (active) in test [5] (at 50.0 µM); 13% in test [6] (setting [7]); 98% (active) in test [6] (setting [8]); 98.5% (active) in test [6] (at 50.0 µM).
As to `O=[N+]([O-])c1ccc2c(c1)Cc1cc(O)c(I)cc1-2`, the growth inhibition was 3% in test [1] (setting [7]); 91% (active) in test [1] (setting [8]); 97.5% (active) in test [1] (at 50.0 µM); 13% in test [2] (setting [7]); 92% (active) in test [2] (setting [8]); 97.8% (active) in test [2] (at 50.0 µM). The growth inhibition in test [3] (setting [7]) is 3%; in test [3] (setting [8]), 93% (active); in test [3] (at 50.0 µM), 96.7% (active); in test [4] (setting [7]), -10%; in test [4] (setting [8]), 91% (active); in test [4] (at 50.0 µM), 95.2% (active). Besides, the growth inhibition is -4% in test [5] (setting [7]); 93% (active) in test [5] (setting [8]); 95.8% (active) in test [5] (at 50.0 µM); -2% in test [6] (setting [7]); 95% (active) in test [6] (setting [8]); 97.2% (active) in test [6] (at 50.0 µM).
Regarding `Oc1c(I)cc(Cl)c2cccnc12`, the growth inhibition is 64% in test [1] (setting [7]); 96% (active) in test [1] (setting [8]); 97.2% (active) in test [1] (at 50.0 µM); 63% in test [2] (setting [7]); 97% (active) in test [2] (setting [8]); 98.3% (active) in test [2] (at 50.0 µM). Also, the growth inhibition in test [3] (setting [7]) was 46%; in test [3] (setting [8]), 97% (active); in test [3] (at 50.0 µM), 97.8% (active); in test [4] (setting [7]), 72% (active); in test [4] (setting [8]), 98% (active); in test [4] (at 50.0 µM), 96.8% (active). The growth inhibition is 39% in test [5] (setting [7]); 96% (active) in test [5] (setting [8]); 98.8% (active) in test [5] (at 50.0 µM); 74% (active) in test [6] (setting [7]); 95% (active) in test [6] (setting [8]); 98% (active) in test [6] (at 50.0 µM).
Turning to `O=C(O)[C@@H]1CCCC[C@@H]1C(=O)N(C1CCCCC1)C1CCCCC1`, the growth inhibition was -4% in test [1] (setting [7]); 79% (active) in test [1] (setting [8]); 45.1% in test [1] (at 50.0 µM); -15% in test [2] (setting [7]); 86% (active) in test [2] (setting [8]); 14% in test [2] (at 50.0 µM). Besides, the growth inhibition in test [3] (setting [7]) is 8%; in test [3] (setting [8]), 73% (active); in test [3] (at 50.0 µM), 59%; in test [4] (setting [7]), -7%; in test [4] (setting [8]), 96% (active); in test [4] (at 50.0 µM) it was 28.6%. For the same compound, the growth inhibition in test [5] (setting [7]) was -5%; in test [5] (setting [8]), 96% (active); in test [5] (at 50.0 µM) it was 9.45%; in test [6] (setting [7]) it was -39%; in test [6] (setting [8]) it was 89% (active); in test [6] (at 50.0 µM), 0.5%.
Take `c1ccc(-c2cnc3nc4ccccc4nc3n2)cc1`: the growth inhibition in test [1] (setting [7]) was -7%; in test [1] (setting [8]) it was 89% (active); in test [1] (at 50.0 µM), 94.9% (active); in test [2] (setting [7]), 4%; in test [2] (setting [8]), 76% (active); in test [2] (at 50.0 µM), 50.6%. The growth inhibition in test [3] (setting [7]) was 12%; in test [3] (setting [8]), 73% (active); in test [3] (at 50.0 µM), 95.8% (active); in test [4] (setting [7]) it was -11%; in test [4] (setting [8]), 3%; in test [4] (at 50.0 µM) it was 36.5%. In addition, the growth inhibition in test [5] (setting [7]) is 16%; in test [5] (setting [8]), 77% (active); in test [5] (at 50.0 µM) it was 92% (active); in test [6] (setting [7]), 7%; in test [6] (setting [8]), 93% (active); in test [6] (at 50.0 µM), 89.5% (active).
Take `Cc1occc1C(=S)Nc1ccc(Cl)c(C(=O)OCC(C)C)c1`: the growth inhibition in test [1] (setting [7]) was 28%; in test [1] (setting [8]), 59%; in test [1] (at 50.0 µM) it was 61.3%; in test [2] (setting [7]), 19%; in test [2] (setting [8]) it was 45%; in test [2] (at 50.0 µM), 55.1%. The growth inhibition in test [3] (setting [7]) is 34%; in test [3] (setting [8]), 71% (active); in test [3] (at 50.0 µM) it was 58.8%; in test [4] (setting [7]), 25%; in test [4] (setting [8]) it was 71% (active); in test [4] (at 50.0 µM), 57.6%. Also, the growth inhibition in test [5] (setting [7]) is 30%; in test [5] (setting [8]), 78% (active); in test [5] (at 50.0 µM), 57.1%; in test [6] (setting [7]), 33%; in test [6] (setting [8]) it was 73% (active); in test [6] (at 50.0 µM) it was 41.3%.
As to `CC(=O)OCC1(O)OCC(OC(C)=O)C(OC(C)=O)C1OC(C)=O` (stereo not given), the growth inhibition in test [1] (setting [7]) was 18%; in test [1] (setting [8]) it was -21%; in test [1] (at 50.0 µM), 12.2%; in test [2] (setting [7]), -15%; in test [2] (setting [8]), -20%; in test [2] (at 50.0 µM), -2.6%. The growth inhibition in test [3] (setting [7]) is -4%; in test [3] (setting [8]), 9%; in test [3] (at 50.0 µM), 12.6%; in test [4] (setting [7]) it was 27%; in test [4] (setting [8]), -36%; in test [4] (at 50.0 µM), -2.65%. For the same compound, the growth inhibition in test [5] (setting [7]) is 6%; in test [5] (setting [8]) it was -25%; in test [5] (at 50.0 µM), 7.9%; in test [6] (setting [7]), -4%; in test [6] (setting [8]), -14%; in test [6] (at 50.0 µM), 12.9%.
Turning to `O=C(NNC(=O)c1cccc(C(=O)NNC(=O)c2ccc(Cl)c(Cl)c2)n1)c1ccc(Cl)c(Cl)c1`, the growth inhibition was 35% in test [1] (setting [7]); 64% in test [1] (setting [8]); 44.5% in test [1] (at 50.0 µM); 37% in test [2] (setting [7]); 66% in test [2] (setting [8]); 45.8% in test [2] (at 50.0 µM). Further, the growth inhibition is 47% in test [3] (setting [7]); 62% in test [3] (setting [8]); 52.7% in test [3] (at 50.0 µM); 54% in test [4] (setting [7]); 76% (active) in test [4] (setting [8]); 81.4% (active) in test [4] (at 50.0 µM). The growth inhibition is 61% in test [5] (setting [7]); 80% (active) in test [5] (setting [8]); 70.2% (active) in test [5] (at 50.0 µM); 49% in test [6] (setting [7]); 71% (active) in test [6] (setting [8]); 51.4% in test [6] (at 50.0 µM).
Regarding `Cc1ccc(NC(=O)CSC(N)=O)cc1`, the growth inhibition was 4% in test [1] (setting [7]); 92% (active) in test [1] (setting [8]); 97.5% (active) in test [1] (at 50.0 µM); 4% in test [2] (setting [7]); 96% (active) in test [2] (setting [8]); 98.5% (active) in test [2] (at 50.0 µM). In addition, the growth inhibition in test [3] (setting [7]) was 3%; in test [3] (setting [8]) it was 94% (active); in test [3] (at 50.0 µM) it was 99.1% (active); in test [4] (setting [7]), 2%; in test [4] (setting [8]) it was 94% (active); in test [4] (at 50.0 µM), 97.5% (active). Besides, the growth inhibition in test [5] (setting [7]) was 4%; in test [5] (setting [8]) it was 96% (active); in test [5] (at 50.0 µM) it was 97.8% (active); in test [6] (setting [7]), 2%; in test [6] (setting [8]), 94% (active); in test [6] (at 50.0 µM), 97.7% (active).
On to `CC(C)OC(=O)c1ccc(NCC2=CC(=O)C=CC2=O)cc1Cl`, for which the growth inhibition in test [1] (setting [7]) was 53%; in test [1] (setting [8]), 99% (active); in test [1] (at 50.0 µM), 90.7% (active); in test [2] (setting [7]) it was 44%; in test [2] (setting [8]) it was 100% (active); in test [2] (at 50.0 µM), 92.5% (active). Moreover, the growth inhibition in test [3] (setting [7]) is 55%; in test [3] (setting [8]), 100% (active); in test [3] (at 50.0 µM), 91.2% (active); in test [4] (setting [7]) it was 61%; in test [4] (setting [8]) it was 100% (active); in test [4] (at 50.0 µM) it was 91.2% (active). Also, the growth inhibition in test [5] (setting [7]) is 55%; in test [5] (setting [8]), 100% (active); in test [5] (at 50.0 µM), 88.9% (active); in test [6] (setting [7]) it was 46%; in test [6] (setting [8]) it was 99% (active); in test [6] (at 50.0 µM), 91.7% (active).
